The text below walks through data of PubChem BioAssay AID485346 (Sanford-Burnham Center for Chemical Genomics, 2010).

Structures are written as SMILES. About 10,000 (3%) of roughly 330,000 compounds were called active.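 Rule for the calls: active = inhibition of at least 50% at 8 µM in the primary screen; inactive = the rest.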 Shown is part of a subset that was picked to be rich in actives.

The assay deals with Protein Mdm4 (Homo sapiens) + E3 ubiquitin-protein ligase Mdm2 (Homo sapiens) (UniProt O15151+Q00987). The assay can be described thus: disruptors of Mdm2/MdmX RING complex – cell-based, luminescence, split luciferase, SaOS-2, uHTS, primary screen (AID 485346). Conditions: SaOS-2 split-luciferase Mdm2/MdmX complementation, at 8 µM, hits give high values.
Chain of Protein Mdm4 (Homo sapiens) + E3 ubiquitin-protein ligase Mdm2 (Homo sapiens) (O15151 whole entry, looked up): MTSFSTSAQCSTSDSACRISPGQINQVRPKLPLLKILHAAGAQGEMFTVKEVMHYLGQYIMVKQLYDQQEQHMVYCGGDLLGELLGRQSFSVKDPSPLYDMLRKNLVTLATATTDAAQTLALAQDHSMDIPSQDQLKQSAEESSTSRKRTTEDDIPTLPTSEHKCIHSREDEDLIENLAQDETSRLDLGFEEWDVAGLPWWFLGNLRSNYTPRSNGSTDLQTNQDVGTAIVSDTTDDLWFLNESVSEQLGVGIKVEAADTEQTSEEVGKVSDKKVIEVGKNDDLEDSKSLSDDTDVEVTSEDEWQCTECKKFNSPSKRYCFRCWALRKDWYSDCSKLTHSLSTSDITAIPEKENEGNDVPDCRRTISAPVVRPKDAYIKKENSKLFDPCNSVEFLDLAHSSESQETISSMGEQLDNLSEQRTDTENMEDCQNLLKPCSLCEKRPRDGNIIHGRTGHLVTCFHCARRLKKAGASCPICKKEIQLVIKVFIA
Chain of Protein Mdm4 (Homo sapiens) + E3 ubiquitin-protein ligase Mdm2 (Homo sapiens) (Q00987 whole entry, looked up): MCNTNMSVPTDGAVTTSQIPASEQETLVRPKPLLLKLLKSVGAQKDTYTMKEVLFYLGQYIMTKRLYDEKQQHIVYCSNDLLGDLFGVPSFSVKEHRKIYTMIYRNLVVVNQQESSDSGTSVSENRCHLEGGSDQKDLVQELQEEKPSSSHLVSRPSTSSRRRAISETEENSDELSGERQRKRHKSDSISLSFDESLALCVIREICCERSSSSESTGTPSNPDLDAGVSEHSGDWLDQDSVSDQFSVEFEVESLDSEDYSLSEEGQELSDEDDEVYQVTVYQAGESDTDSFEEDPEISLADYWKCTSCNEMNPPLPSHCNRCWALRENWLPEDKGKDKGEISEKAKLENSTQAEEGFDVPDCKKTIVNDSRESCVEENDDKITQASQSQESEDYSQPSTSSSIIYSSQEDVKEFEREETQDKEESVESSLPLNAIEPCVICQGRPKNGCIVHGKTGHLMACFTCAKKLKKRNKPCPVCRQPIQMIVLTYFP
Take `Cc1cccc(N2C(=O)N3[C@H](c4ccc(F)cc4)[C@@H]4C(=O)N(C5CCCCC5)C(=O)[C@@H]4[C@]3(Cc3ccccc3)C2=O)c1`: the inhibition is 18.2% (inactive). The same measure for `O=C(Nc1nnc(-c2ccccc2F)s1)c1ccccc1F`: 54.1% (active); for `COc1ccc(C(=O)Cc2cnn(-c3ccccc3)c2)c(O)c1`: -156% (inactive); for `COC(=O)Nc1ncc(CN2C(=O)c3ccccc3C2=O)s1`: 12.4% (inactive). With `O=C(Nc1ccc(Cl)cc1)Nc1nnc(/C=C/c2ccccc2)s1` the figure was 84.4% (active); with `CC(=O)c1c(C)[nH]c(C(=O)OCC(=O)Nc2c(C)n(C)n(-c3ccccc3)c2=O)c1C`, 11.3% (inactive). With `O=c1c2ccccc2[nH]c(=S)n1CCN1CCC(=C(c2ccc(F)cc2)c2ccc(F)cc2)CC1` the figure was -6.96% (inactive). For `CCOC(=O)c1ccc(NC(=O)c2c(NCc3ccccc3)[nH]c(=O)[nH]c2=O)cc1`, the inhibition is 73.2% (active). The same measure for `C=C(C)c1cccc(C(C)(C)NC(=O)NCCN(CC)CC)c1`: 14.6% (inactive). The same measure for `CCCN=C1N(C)C[C@@H]2[C@@H]3C(=O)N(Cc4ccccc4)C(=O)[C@@H]3[C@](C)(C(=O)OC)N12`: -2.26% (inactive). The same measure for `Cc1ccc(NC(=O)C(=O)NCC2CCN(C(=O)c3cccc([N+](=O)[O-])c3)CC2)cc1`: -4.26% (inactive); for `CCc1ccc(OCC(O)CN2CCN(CCO)CC2)cc1` (configuration not stated): 19.2% (inactive). For the compound `Cc1cc(C)c(C#N)c(SCC(=O)Nc2ccccc2)n1`, the inhibition was -38.3% (inactive). With `O=C(CNS(=O)(=O)c1cccc(C(F)(F)F)c1)Nc1ccccc1F` the figure was -4.5% (inactive); with `CCOC(=O)c1csc(CCNC(=O)c2oc3c(Cl)cc(C)cc3c2C)n1`, 21.7% (inactive); with `Cc1nc2ccccc2n1CC(=O)N/N=C/c1cccnc1`, 25.2% (inactive). The same measure for `CN(C)c1ccc(-c2nnc(-c3cccnc3)o2)cc1`: -90.9% (inactive); for `NS(=O)(=O)c1ccc(CNC(=O)c2cccc(S(=O)(=O)N3CCc4ccccc43)c2)cc1`: 27.6% (inactive). With `CCOC(=O)N1CCC(N2Cc3cccc(C(=O)Nc4c(C)cccc4CC)c3C2=O)CC1` the figure was 12.5% (inactive); with `O=C(NCCc1ccccc1)Oc1ccc(Cl)cc1`, 11.2% (inactive); with `CCN(CC)c1ccc(/C=N/Nc2nc(C)cc(C)n2)c(O)c1`, 72.9% (active). Consider `Cc1cc(C(=O)N/N=C/c2ccccn2)c2ccccc2n1`, for which the inhibition was -15.6% (inactive).

As to `COCCSc1nnc(NC(=O)CCS(=O)(=O)Cc2ccccc2)s1`, the inhibition was 25.9% (inactive).

For `COc1ccc(CC(NC(C)=O)C(=O)NC2CCN(C(=O)c3ccc(Cl)cc3)CC2)cc1` (configuration not stated), the inhibition was 7.62% (inactive). The same measure for `CCCCn1c(N)c(N(CC(C)C)C(=O)c2ccc(Br)o2)c(=O)[nH]c1=O`: 25.9% (inactive).

With `COc1nc(N=C(N)N)nc2c(C)cccc12`, the inhibition is 22.9% (inactive).

In the case of `Cc1ccc(Cc2cnc(NC(=O)/C(C#N)=C/c3ccc(-c4cccc([N+](=O)[O-])c4)o3)s2)cc1`, the inhibition is 97.9% (active). The same measure for `COc1cc(CC(=O)N/N=C/c2ccccc2)c([N+](=O)[O-])cc1OC`: 10.3% (inactive).

Regarding `CCn1c(CNC(=O)c2cc(OC)c(OC)c(OC)c2)cc2cc(C)ccc21`, the inhibition was 18.3% (inactive). The same measure for `CC(C)CN1CCNC(=O)C1CC(=O)N(C)CC1CCOCC1` (configuration not stated): 11.5% (inactive). Consider `COc1ccc(CCN2CC(C(=O)NCCN3CCNC3=O)CCC2=O)cc1` (configuration not stated), for which the inhibition is 7.59% (inactive). With `Cc1cn(C2OC[C@@H](O)[C@@H]2CO)c(=O)[nH]c1=O` (some centres not stated) the figure was -25.3% (inactive); with `CCN(CC)CCCNC(=O)c1cc2c(=O)[nH]c3ccc(C)cc3c2s1`, 26.3% (inactive); with `CCN(CC(=O)Nc1c(F)cccc1F)C(=O)c1ccc(-c2ccc(C(C)=O)cc2)o1`, -16.4% (inactive). With `CC(C)c1cc(C(=O)N/N=C/C(Br)=C/c2ccccc2)n[nH]1`, the inhibition is 66.1% (active). With `Cc1ccc(S(=O)(=O)N2CCCCC2)cc1C(=O)N1CCN(CCO)CC1` the figure was 18.6% (inactive); with `COc1ccc(C2CC(c3cccs3)=NN2C(=O)CCC(=O)O)cc1OC` (configuration not stated), 17.5% (inactive); with `CCOC(=O)CNc1nc2ccccc2n2c(C)nnc12`, 1.6% (inactive). With `O=C1C(=O)N(CC2COc3ccccc3O2)c2ccccc21` (configuration not stated) the figure was 26.1% (inactive). The same measure for `Cc1noc(C)c1S(=O)(=O)N(C)C[C@H]1Oc2c(NC(=O)Nc3ccc4c(c3)OCO4)cccc2C(=O)N([C@H](C)CO)C[C@@H]1C`: 23.1% (inactive).

As to `O=C(/C=C/c1ccc([N+](=O)[O-])o1)NNC(=O)c1ccc(F)cc1`, the inhibition is 40% (inactive).

With `CCOc1ccc2nc(N(CCCN(C)C)C(=O)c3ccc(C(=O)c4ccccc4)cc3)sc2c1`, the inhibition is 48.2% (inactive). With `Cc1ccc(CNC(=O)[C@@H](NC(=O)Cc2ccccc2)C(C)C)cc1` the figure was 33.2% (inactive); with `COc1ccccc1CC(=O)Nc1ccc([N+](=O)[O-])cc1OC`, 19.7% (inactive); with `N/C(=N\OC(=O)c1ccc2c(c1)OCO2)c1ccc(Br)cc1`, 84.4% (active). The same measure for `CC(=O)N/C(=C\c1ccccc1)C(=O)OC(C)C(=O)N(C)c1ccccc1` (configuration not stated): 19.3% (inactive). As to `CCc1cccc(NC(=O)COC(=O)c2cc(=O)c3ccccc3o2)c1`, the inhibition was 13.3% (inactive). The same measure for `CC(OC(=O)c1cc2ccccc2o1)C(=O)Nc1ccc(N2CCOCC2)cc1` (configuration not stated): 11.3% (inactive). With `Cc1cccc(C(=O)Nc2ccc(C(=O)N/N=C/c3cccc(C)n3)cc2)c1` the figure was 8.86% (inactive); with `COc1cccc(NC(=O)[C@H](Cc2c[nH]c3ccccc23)NC(=O)[C@@H]2Cc3ccccc3CN2)c1`, 94.4% (active). On to `COCc1cc(C)n(CC(=O)NCC2CCCO2)c(=O)c1C#N` (configuration not stated), for which the inhibition is -12.8% (inactive). The same measure for `Cc1cccc(OC(C)C(=O)N2CCc3ccccc3C2)c1` (configuration not stated): -5.47% (inactive); for `CCCCNc1c(-c2cccc(Sc3ccc(OC)cc3)c2)nc2ccccn12`: 78.3% (active); for `COc1ccc2cc(C3=CC(=O)C[C@H](c4ccc5c(c4)OCO5)C3)ccc2c1`: 3.41% (inactive). With `Cc1cc(=O)[nH]c2nnnn12` the figure was 6.21% (inactive); with `Cc1c(NC(=O)CSc2nnc(-c3cccnc3)n2N)c(=O)n(-c2ccccc2)n1C`, -18.9% (inactive); with `O=C1c2ccccc2C(=O)C1c1ccccc1F`, -3.2% (inactive). `COc1ccc(Nc2ncnc3ccc(Br)cc23)c(OC)c1`: the inhibition was 76.4% (active). With `COc1cccc(CNC(=O)Cc2csc(Nc3nc(=S)[nH]c4ccccc34)n2)c1` the figure was 60.5% (active); with `COc1cc(N)c(Cl)cc1C(=O)OCC(=O)c1ccc2c(c1)NC(=O)CO2`, 18.8% (inactive); with `CCC(C)Cn1c(O)cc2nn(-c3nc4ccccc4s3)c(=O)c-2c1C` (configuration not stated), 39.4% (inactive). The same measure for `CN(C)c1ccc2c(=O)[nH][nH]c(=O)c2c1`: 4.05% (inactive). The same measure for `O=C(NCc1ccncc1)c1cccc(NS(=O)(=O)c2ccc(F)c(F)c2)c1`: -23.7% (inactive); for `CCCCN(C)CCNC(=O)CSCc1ccc(C)cc1`: 7.69% (inactive); for `O=C(CNC(=O)c1ccccc1)Oc1ccc([N+](=O)[O-])cc1`: -9.24% (inactive).

Consider `Cn1c(C(=O)NCCCN2CCN(c3cccc(Cl)c3)CC2)cc2c(=O)n(C)c3ccccc3c21`, for which the inhibition was 76.9% (active). With `CCn1c2ccccc2c2cc(NC(=O)COC(=O)c3cc(S(=O)(=O)N4CCCCC4)ccc3Cl)ccc21` the figure was 17.9% (inactive); with `CCN(CC)CCCN=Cc1c(O)n(-c2ccc(C)cc2)c(=O)c2ccccc12`, -22.5% (inactive). On to `COc1ccccc1C(=O)NC(=O)COC(=O)C1CC1`, for which the inhibition is -22.8% (inactive). With `O=C(c1ccccc1)N1N=C(c2ccccc2O)CC1c1ccc(Br)cc1` (configuration not stated) the figure was 12% (inactive). With `Cc1ccc(Nc2cc(=O)n(C3CCCCC3)c(=O)[nH]2)cc1C` the figure was 54.2% (active). Regarding `COc1ccccc1NC(=O)CCCc1c[nH]c2ccccc12`, the inhibition was -3.5% (inactive). The same measure for `CCc1ccc(C(=O)N2CCN(S(=O)(=O)c3sc(C(=O)O)c(C)c3C(=O)O)CC2)cc1`: -9.23% (inactive); for `CC(C)(C)CC(C)(C)NCC(O)COCCOc1ccc(Br)cc1` (configuration not stated): 65.4% (active); for `CCN1C(=O)/C(=C\N2CCOCC2)SC1=S`: 7.76% (inactive). With `CC1CCC2CCCCC2N1C(=O)c1cc([N+](=O)[O-])cc([N+](=O)[O-])c1` (configuration not stated) the figure was 5.25% (inactive); with `CCOc1ccc(-n2cnc3c(=O)[nH]c(N)nc32)cc1`, -4.14% (inactive). The same measure for `O=C(NCc1cccs1)c1ccc2c(c1)ncn2C1CCCC1`: -11.4% (inactive); for `CN(C)CCCN(C(=O)c1ccc(S(=O)(=O)N2CCCCCC2)cc1)c1nc2ccc(Br)cc2s1`: 70.8% (active); for `CC(C)c1nccn1S(=O)(=O)c1cc([N+](=O)[O-])ccc1Cl`: 25.4% (inactive).

`Clc1ccc(Cn2ncc3c(NCc4cccnc4)ncnc32)cc1`: the inhibition was 20.9% (inactive). With `Cc1ccc(C(=O)Nc2sc(Cc3ccc4c(c3)OCO4)c(C)c2C(N)=O)cc1` the figure was 75.3% (active); with `Cc1ccsc1/C=N/Nc1ccc(Cl)nn1`, -10.7% (inactive); with `CCOC(=O)c1ccc(NC(=O)CCn2c(=O)oc3ccccc32)cc1`, 8.91% (inactive). With `CC(OC(=O)CCCOc1ccccc1)C(=O)Nc1ccc(Cl)cn1` (configuration not stated) the figure was 17.5% (inactive). The same measure for `CCCCNC(=O)C(C)N(CCN(C)C)C(=O)CCCN1C(=O)NC(c2ccc(Cl)cc2)C(C(=O)OCc2ccccc2)=C1C` (configuration not stated): 84.8% (active). With `CC(C)c1nnc(NC(=O)C2CC(=O)N(CCc3ccc(F)cc3)C2)s1` (configuration not stated), the inhibition is -16.4% (inactive).

The inhibition is the relative decrease from the control value, in per cent.
